High-throughput results: PubChem BioAssay, National Center for Advancing Translational Sciences (NCATS)
FLuc counter: counter-screen for miR-21 project: firefly luciferase inhibitors or activators. AID 588342. purified FLuc, Km substrates, luminescence inhibition. 360,000 tested, 6.9% active. Potency, µM (top dose mostly 57.5 µM), usual class: inhibitors; also: nearly all actives have a fitted effect of over 55% in size
Target sequence (P08659 whole entry, looked up): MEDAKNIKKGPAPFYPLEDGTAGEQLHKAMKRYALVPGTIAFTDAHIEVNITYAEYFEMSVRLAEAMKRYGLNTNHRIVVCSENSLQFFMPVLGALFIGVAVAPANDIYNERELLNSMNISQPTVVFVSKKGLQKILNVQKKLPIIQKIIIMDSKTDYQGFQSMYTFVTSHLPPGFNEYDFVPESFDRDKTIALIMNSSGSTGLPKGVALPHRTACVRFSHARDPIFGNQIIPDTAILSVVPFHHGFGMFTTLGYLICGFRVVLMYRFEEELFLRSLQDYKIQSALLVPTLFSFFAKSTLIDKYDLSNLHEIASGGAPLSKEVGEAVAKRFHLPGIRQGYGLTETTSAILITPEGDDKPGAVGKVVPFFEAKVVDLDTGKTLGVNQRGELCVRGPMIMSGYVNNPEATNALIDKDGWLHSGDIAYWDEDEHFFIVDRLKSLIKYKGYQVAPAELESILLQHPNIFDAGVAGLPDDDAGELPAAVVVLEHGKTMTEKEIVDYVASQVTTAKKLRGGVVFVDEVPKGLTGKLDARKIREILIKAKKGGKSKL
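Purified P. pyralis luciferase (10nM final) with 10uM D-luciferin and 10uM ATP (Km levels) in 50mM Tris acetate pH 7.5, 10mM Mg acetate, 0.01% Tween-20, 0.05% BSA; qHTS 6-point titration, ~60 µM downward; luminescence read.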
Rab9 promoter act: activators of Rab9 promoter. 320,000 tested, 2.8% active. Huh7 Rab9 promoter-luciferase reporter, luminescence, 24 h. Potency, µM (series often up to 9.22 µM), actives largely listed as activators; also: nearly all actives have a fitted effect of over 60% in size
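Stable Rab9-luc Huh7, 1500 cells/well, 2 h settle; cmpd in DMSO, 24 h, 37 °C/5% CO2; luciferase reagent 10 min RT; luminescence.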
ELG1 genotox: genotoxicity induction in ELG1-luciferase HEK293T cells. HEK293T ELG1-luciferase reporter, luminescence, 16 h. Potency, µM (series often up to 46 µM), usual class: activators. 330,000 tested, 1.3% active. AID 504466; also: nearly all actives have a fitted effect of over 60% in size
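HEK293T cells expressing luciferase-tagged ELG1 were treated with compound or DMSO for 16 hr at 37°C. Luciferase activity was then read after 30 min with ONE-Glo at room temperature; rising signal flags genetic stress.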
ELG1 DNA repair: ELG1-dependent DNA repair inhibition; Potency, µM (titrated, usually from 46.1 µM), actives largely listed as inhibitors; AID 504467; HEK293T ELG1-luciferase reporter, luminescence, 16 h; DNA damage induced by 5-fluorouridine; 330,000 tested, 2.3% active; also: nearly all actives have a fitted effect of over 55% in size
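Overnight (16 hr) co-exposure of 2,000 cells/well to 5-fluorouridine and compound at 37 °C preceded detection. Luciferase was quantified via ONE-Glo luminescence; loss of signal denotes inhibition.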
SMN2 splice enh: increases expression of the SMN2 splice variant; HEK293 SMN2-luciferase splicing reporter, luminescence, 30-36 h; Potency, µM (series often up to 46.1 µM), usual class: activators; 210,000 tested, 2.8% active; AID 1458; also: nearly all actives have a fitted effect of over 55% in size
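HEK293 cells carry an SMN2 minigene-luciferase reporter in which exon 7 inclusion puts luciferase in frame. Cells were seeded at 2000 cells/well, attached for 10-12 hours, then exposed to compounds for 30-36 hours at 37C before ONE-Glo luminescence.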
NPC1 prom act: NPC1 promoter activation | Huh7 NPC1 promoter luciferase reporter, 24 h | Potency, µM (doses to about 9.22 µM), actives largely listed as activators | 320,000 tested, 2.4% active; also: nearly all actives have a fitted effect of over 60% in size
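Huh7 reporter cells (NPC1 promoter driving luciferase) are dosed with compound for 24 h at 37 °C, 5% CO2; luciferase detection reagent is then added and luminescence measured after 10 min at ambient temperature.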
Numbers stand for hits; i = inactive; ? = inconclusive; nt = no result shown. Most compounds without a hit are left out; they make up all but 9.2% or so of the library. Calls follow the shape of the dose curve; as a rule, active = well fitted curve in the direction sought with a large enough effect; inconclusive = small, poorly fitted or top-dose-only effect, or another doubt; inactive = no such curve, though single readings can be large; an effect the other way counts as inactive or inconclusive.

SMILES	FLuc counter	Rab9 promoter act	ELG1 genotox	ELG1 DNA repair	SMN2 splice enh	NPC1 prom act
Cc1nn2c(=O)cc(COC(=O)c3ccccc3NC(=O)C(C)C)nc2s1	i	nt	nt	nt	nt	nt
Nc1nnc(N2CCCCC2)s1	i	i	i	i	i	i
COc1cccc(Cn2c(CNC(=O)c3cc([N+](=O)[O-])ccc3Cl)nc3cccnc32)c1	i	nt	nt	nt	nt	nt
O=C(O)c1ccc(/C=N/NC(=O)C(O)(c2ccccc2)c2ccccc2)cc1	i	i	i	i	nt	i
Cc1cc(NCc2ccccn2)n2ncc(-c3ccc(Cl)cc3)c2n1	11µM	?	i	?	nt	?
CCOc1cccc(-c2cc(C(=O)N3N=C(C)CC3(O)C(F)F)c3ccccc3n2)c1 (stereo not given)	24µM	i	i	?	i	i
O=C(O)c1nn(-c2ccccc2)nc1-c1nn(-c2ccccc2)nc1C(=O)O	21.3µM	i	i	i	i	i
CCCN1C(=O)/C(=C/c2c(N3CCNC(=O)C3CC(=O)OCC)nc3c(C)cccn3c2=O)SC1=S (stereo not given)	i	i	i	5.8µM	nt	i
CC(=O)c1ccc(NC2=C(N3CCOCC3)C(=O)c3ccccc3C2=O)cc1	?	i	i	?	i	i
COc1cccc(-c2csc(NC(=O)Nc3ccccc3)n2)c1	13.5µM	i	i	?	nt	i
COc1cccc(OCc2cc(C(=O)NC3CCOCC3)no2)c1	24µM	?	?	?	nt	?
Cc1nn(-c2ccccc2)c(C)c1/C=N/NC(=O)c1cc(-c2cccs2)[nH]n1	13.5µM	i	i	?	i	i
C/C(=N\N1C(=O)c2ccccc2C1=O)c1cccc([N+](=O)[O-])c1	17µM	i	i	i	i	i
CCOC(=O)Cn1c(=O)n(-c2cccc(Cl)c2)c2nc(-c3ccccc3Cl)nc(C(N)=O)c21	i	nt	nt	nt	nt	nt
CC(C)(C)OC(=O)C[C@@H]1C/C=C\C[C@H](CC(=O)N(CCO)Cc2ccccc2)C(=O)NC[C@@H](c2ccccc2)OC1=O	nt	nt	i	i	nt	nt
Cc1ccc(C(=O)NC2CCc3ccccc3C2=O)cc1 (stereo not given)	12µM	2.2µM	i	?	13µM	2.5µM
CCCN(Cc1cccs1)C(=O)Nc1cc(C)cc(C)c1	i	nt	nt	nt	nt	nt
Oc1c(C=Nc2cccnc2)sc2ccccc12	1.9µM	i	?	?	i	i
Cc1ccc(S(=O)(=O)Nc2ccnc3ccccc23)cc1	i	i	i	i	i	i
c1cncc(-c2nnc(-c3cccs3)o2)c1	i	?	i	?	i	i
CC1=[N+](C)N(c2ccccc2)C(=O)C1N=C/C=C/c1ccccc1 (stereo not given)	15µM	i	i	i	nt	i
CCCCCCCCCCn1c2c(c(=N)c3c1CCC3)CCC2	i	i	i	?	i	i
Cn1c(-c2ccccc2)cc(=O)c2ccccc21	i	i	i	i	i	i
CN(C)c1ccc(/C=N/O)cc1	i	i	i	i	i	i
Cc1ccc(C)c(NC(=O)c2cc3ccccn3n2)c1	11µM	2.2µM	9.2µM	?	13µM	3.5µM
SMILES	FLuc counter	Rab9 promoter act	ELG1 genotox	ELG1 DNA repair	SMN2 splice enh	NPC1 prom act
O=C(NCCN1CCOCC1)c1cc(-c2ccc(F)cc2)nc2ccccc12	?	i	i	i	nt	i
COc1ccc(N2CC(NC(=O)/C=C\c3ccc4c(c3)OCO4)CC2=O)cc1OC (stereo not given)	i	nt	nt	nt	nt	nt
Cc1cc(C)cc(C(=O)O/N=C(\N)c2ccc(Br)cc2)c1	i	?	i	i	i	?
Cc1ccc(C(=O)ONc2ccc(N=NC(=O)c3ccccc3O)cc2)cc1	12µM	?	?	?	i	i
COc1ccc(C(=O)OCC(=O)N2CCCCCC2)cc1S(=O)(=O)N1CCOCC1	i	i	i	i	nt	i
O=C(Nc1nc2c(ccc3ccccc32)s1)c1ccco1	13.5µM	?	i	?	i	?
O=C1c2ccc3c4c(ccc(c24)C(=O)N1c1cccc(O)c1)C(=O)N(c1cccc(O)c1)C3=O	i	i	i	6.5µM	nt	i
Nc1sccc1C(=O)c1ccc(Cl)cc1	?	?	11µM	?	i	i
Cc1c(/C=N/NC(=O)c2cccs2)c2ccccc2n1Cc1ccccc1Cl	8.49µM	i	i	i	nt	i
O=c1cc(/C=C/c2ccccc2)oc2c1ccc1ccccc12	?	i	i	18µM	i	i
O=C(N/N=C/c1c(Cl)cccc1Cl)c1n[nH]c2c1CCCC2	6.7µM	2.8µM	?	?	18µM	2.8µM
Cc1ccc(CNC(=O)c2c(-c3ccc(F)cc3F)noc2C)o1	i	nt	nt	nt	nt	nt
CCCc1cc(C(=O)NC2CCCC2)no1	?	?	10µM	?	13µM	?
CCOCCCNc1ccc(-c2ccccc2)nn1	?	2.2µM	13µM	?	14µM	?
CCOCCCNc1nc2ccccc2[nH]1	i	i	i	i	i	i
Cc1cccc(NC(=O)COC(=O)c2cccc3c2C(=O)c2ccccc2C3=O)c1C	i	i	i	21µM	i	i
COc1ccc(C)cc1NS(=O)(=O)c1ccc2[nH]c(=O)c(=O)[nH]c2c1	i	nt	nt	nt	i	nt
COc1cc(C(=O)OCC(=O)c2cc(C)n(CC3CCCO3)c2C)cc(OC)c1C (stereo not given)	16.9µM	i	i	i	nt	i
O=C(N/N=C/c1cccs1)c1cc(-c2cccc3ccccc23)n[nH]1	19µM	i	i	i	?	i
COc1ccc(NC(=O)c2c(NCc3sccc3C)sc3c2CCCCC3)c(OC)c1	i	nt	nt	nt	nt	nt
O=C(C1CCN(S(=O)(=O)c2ccc(Cl)cc2)CC1)N1CCCC1	i	i	i	i	nt	i
Cc1cc(C=C2C(=O)c3ccccc3C2=O)c(C)n1C	3.01µM	i	?	?	?	i
O=C(CCS(=O)(=O)c1ccccc1)Nc1nc2cc3c(cc2s1)OCCO3	7.6µM	i	?	?	nt	i
COc1ccc(S(=O)(=O)NCC(=O)N(CC(=O)NCc2ccco2)C2CCCC2)cc1	i	i	i	i	nt	i
Oc1ccc(-c2n[nH]c(=S)n2-c2ccc3c(c2)OCCO3)c(O)c1	?	i	i	3.66µM	i	i
Clc1ccc(-c2csc(Nc3cccnc3)n2)cc1	i	i	i	i	nt	?
COc1ccc(-c2cc(-c3ccccc3)no2)cc1	0.38µM	0.4µM	?	?	nt	0.5µM
